Screening data as filed in PubChem.
MCF10A rereplic: induces DNA re-replication in MCF 10a normal breast cells | MCF 10A DNA re-replication, Hoechst nuclear intensity, 48 h | Potency, µM (titrated, usually from 46.1 µM), inactives show top-dose activity, positive = re-replication, most hits filed as activators | 350,000 tested, 2.9% active | AID 624296; also: % of control where 0% means no effect; nearly all actives have a fitted effect of over 50% in size
SW480 rereplic: inducers of DNA re-replication in SW480 colon cancer cells; SW480 DNA re-replication, Hoechst DNA content imaging, 48 h; Potency, µM (top dose mostly 46.1 µM), without a hit: at the top dose re-replication activation, most hits filed as activators; 340,000 tested, 1.8% active; AID 624297; also: % of control where 0% means no effect; nearly all actives have a fitted effect of over 55% in size
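250 cells/well; 23 nL cpd via pin tool; 48 hr, 37 C, 5% CO2; Hoechst 40 min; imager read of total nuclear intensity, ex 405/em 500-530 nm.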
Gal4-VP16 FLuc: inhibits Gal4-VP16 luciferase reporter, ROR gamma counter-screen. Drosophila S2 Gal4-VP16 UAS-luciferase, luminescence, 20 h. AID 2546. 310,000 tested, 3.5% active. Potency, µM (series often up to 53.6 µM), for inactives: at the highest dose activity, negative = inhibition, actives largely listed as inhibitors;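 also: Gal4-VP16 expression switched on by copper sulfate through the metallothionein promoter; % is scaled to controls: 0 for no effect and ±100 for the full control effect; nearly all actives have a fitted effect of over 50% in size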
RORg inh: inhibitors of mouse ROR gamma transcriptional activity. P51450. 310,000 tested, 5.4% active. Potency, µM (doses to about 53.6 µM), for inactives: at the highest dose activity change, negative = inhibition, hits mostly inhibitors. Drosophila S2 Gal4-RORgamma UAS-luciferase reporter, 20 h; also: % is scaled to controls: 0 for no effect and ±100 for the full control effect; nearly all actives have a fitted effect of over 60% in size
Target sequence (P51450 whole entry, looked up, the tested form may be a part): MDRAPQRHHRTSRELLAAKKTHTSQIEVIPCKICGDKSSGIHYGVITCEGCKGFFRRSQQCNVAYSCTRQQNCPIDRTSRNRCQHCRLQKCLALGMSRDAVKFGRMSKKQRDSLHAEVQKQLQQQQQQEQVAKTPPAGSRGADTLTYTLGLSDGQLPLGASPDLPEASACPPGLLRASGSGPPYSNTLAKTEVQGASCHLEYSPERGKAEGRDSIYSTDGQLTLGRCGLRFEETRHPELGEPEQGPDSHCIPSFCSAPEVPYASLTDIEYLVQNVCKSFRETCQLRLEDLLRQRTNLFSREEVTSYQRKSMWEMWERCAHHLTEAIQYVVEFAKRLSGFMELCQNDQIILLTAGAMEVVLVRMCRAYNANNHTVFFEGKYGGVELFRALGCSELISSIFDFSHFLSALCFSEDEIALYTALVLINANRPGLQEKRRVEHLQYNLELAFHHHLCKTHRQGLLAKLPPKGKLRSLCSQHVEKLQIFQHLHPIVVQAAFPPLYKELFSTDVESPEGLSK
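Luciferase reporter read in Schneider cells carrying Gal4-RORγ (mouse) and UAS-Photinus luciferase; cells given compound 1 h before 700 uM copper sulfate induction, then incubated 20 h at ambient temperature.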
ELG1 DNA repair: blocks ELG1-dependent DNA repair in HEK293T cells. HEK293T ELG1-luciferase reporter, luminescence, 16 h; DNA damage induced by 5-fluorouridine. Potency, µM (doses to about 46.1 µM), inactives show at the highest dose activity change, negative = inhibition, most hits filed as inhibitors. 330,000 tested, 2.3% active; also: % is scaled to controls: 0 for no effect and ±100 for the full control effect; nearly all actives have a fitted effect of over 55% in size
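DMSO vehicle served as the neutral condition. Each well held 2,000 cells given 5-fluorouridine plus compound; after 16 hr at 37 °C/5% CO2, ONE-Glo was added and luciferase measured 30 min later.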
* hit, by the source's call; u = inconclusive; x = not tested or not shown; [ ] = dose if it differs, or a comment. Compounds with a hit are over-represented: about 10% of the library has one in this group of screens. Calls follow the shape of the dose curve; as a rule, active = well fitted curve in the direction sought with a large enough effect; inconclusive = small, poorly fitted or top-dose-only effect, or another doubt; inactive = no such curve, though single readings can be large; an effect the other way counts as inactive or inconclusive. Potency is read from the fitted curve at half-maximal effect.

SMILES | MCF10A rereplic | SW480 rereplic | Gal4-VP16 FLuc | RORg inh | ELG1 DNA repair
COC(=O)CCC(=O)NC(=S)Nc1ccc(S(=O)(=O)Nc2cc(OC)nc(OC)n2)cc1 | -4.1% | 2.59µM* | -4.4% | 17.2% | -9.5%
COc1ccc(Cl)c(Cn2c(NCc3ccco3)nc3c2c(=O)n(C)c(=O)n3C)c1 | 13.7% | -0.7% | 0.0089µM* | -43.3% | u
CCCc1nc(SCC(=O)Nc2nc3c(s2)CCCC3)c2ccccc2n1 | 16.4µM* | 7.8% | -0.2% | -11.7% | -11.2%
NC(=O)C1=CC2C3C=CC2(O)C(=O)OC3O1 (stereo unspecified) | 2.91µM* | 3.66µM* | x | x | x
CCCn1c(=O)c(C(=O)NCc2ccc3c(c2)OCO3)c(O)c2ccccc21 | -1.8% | -11.2% | u | 12.6µM* | -6.4%
CCN1CCN(c2nc(-c3ccccc3)c3ccccc3n2)CC1 | 14.6µM* | 20.6µM* | -2.3% | -36.0% | -11.8%
O=C(Nc1ccc(Oc2c(F)c(F)c(F)c(F)c2F)cc1)OC1CCN2Cc3ccccc3N=C12 (stereo unspecified) | 13µM* | 13µM* | u | 0.708µM* | u
Cc1cc(C(=S)N2CCOCC2)c(C)n1-c1ccc(Cl)cc1 | u | 16.4% | -1.9% | 10.5% | -24.1%
CCOc1ccc(/C=N\NC(=O)CC(=O)NCCc2ccccc2)cc1 | -0.6% | -10.2% | x | x | -1.3%
O=C(CNc1ccc2c(c1)OCO2)N/N=C\c1cn(Cc2ccccc2)c2ccccc12 | 15.0% | -8.8% | u | 12.6µM* | u
COc1ccccc1N=c1oc2cc(O)ccc2cc1C(=O)NCC1CCCO1 (stereo unspecified) | 7.2% | 12.8% | 1.5% | 5.3% | 6.51µM*
COc1ccc(CCNC(=O)COC(=O)c2cc(S(=O)(=O)N3CCOCC3)ccc2C)cc1OC | 0.9% | -2.1% | x | x | u
CCOc1ccc(N2CC(O)Cn3c2nc2c3c(=O)n(CCCc3ccccc3)c(=O)n2C)cc1 (stereo unspecified) | 15.7% | -0.2% | 8.7% | -0.5% | u
O=C(O)CCCCCNC(=O)Cn1nnc2ccccc2c1=O | -1.3% | -4.2% | 0.6% | 8.0% | 0.0%
CC(=O)Nc1nc2ccccc2n1CCN1CCOCC1 | 3.7% | 12.6% | -12.0% | u | 1.6%
COc1ccc(/C=N/Nc2ccc(C(=O)O)cc2)cc1OC | -0.5% | -3.5% | 0.447µM* | 1.58µM* | u
COc1ccc(Cl)cc1C(=O)OCC(=O)Nc1sccc1C(N)=O | -0.7% | 12.0% | x | x | 23.1µM*
O=[N+]([O-])c1ccc(Cl)c(/C=N/N2CCN(c3ccccc3)CC2)c1 | 5.5% | 2.6% | -16.1% | 0.6% | 23.1%
COC(=O)c1ccccc1NC(=O)COC(=O)Cc1ccc(S(=O)(=O)N2CCOCC2)s1 | -1.3% | -6.2% | x | x | x
CCOC(=O)C1=C(C)C(c2ccccc2OC)NC(=S)N1 (stereo unspecified) | 3.1% | -0.2% | 0.0% | 2.82µM* | 3.5%
CCC(C(=O)OCC(=O)Nc1cc(Cl)ccc1Cl)c1ccccc1 (stereo unspecified) | -2.1% | u | u | 0.0% | u
COc1ccccc1NC(=O)c1cc2ccc(O)cc2o/c1=N\O | u | u | 2.24µM* | 0.891µM* | -8.7%
CCc1ccc(N(CC(=O)NC2CCCC2)C(=O)CCC(=O)Nc2cc(C)on2)cc1 | -20.0% | 5.1% | 9.2% | 18.1% | 8.1%
CN(C)/C=N/S(=O)(=O)c1ccc(Cl)c(Cl)c1 | 3.3% | -5.6% | 2.9% | 3.8% | -2.3%
CC(C)(C)OC(=O)N1CCCC(C(=O)Nc2ccc(C(=O)NCCc3ccccc3)cc2)C1 (stereo unspecified) | 3.5% | 1.4% | x | x | x
SMILES | MCF10A rereplic | SW480 rereplic | Gal4-VP16 FLuc | RORg inh | ELG1 DNA repair
CN(C)CCNC(=O)C(=O)NCC(c1ccc2c(c1)OCO2)N1CCN(c2ccc(F)cc2)CC1 (stereo unspecified) | 3.6% | -7.6% | -4.5% | 4.8% | 0.0%
Nc1nc(-c2ccc(Oc3ccccc3)cc2)c(CC(=O)O)s1 | u | -8.0% | 0.2% | 18.7% | u
CCN(CC(=O)Nc1ccc2c(c1)OCCO2)C(=O)/C=C/c1ccc(F)cc1 | 0.0% | -7.2% | u | 32.6% | u
Cc1ccc(-n2ncc3c2CC(C)(C)CC3NC(=O)c2c(C)noc2C)cc1 (stereo unspecified) | 17.7% | 3.2% | -9.7% | 37.3% | 0.3%
CNC(=O)C(Sc1nc(C)nc2c1oc1ccccc12)C(C)=O (stereo unspecified) | -1.4% | -2.9% | 7.08µM* | 32.6% | 3.1%
CCn1c(=N)c(C(=O)NCc2cccnc2)cc2c(=O)n3cccc(C)c3nc21 | x | x | -10.4% | -16.5% | 3.3%
CC(C)NC(=O)COc1coc(CN2CCN(c3ccccc3)CC2)cc1=O | 0.0% | -7.6% | -4.3% | -13.6% | -3.8%
